# Measured values published in PubChem BioAssay (Tox21).
# A number with no mark means an inactive call. The source made the active and inactive calls. Calls follow the shape of the full dose curve.
# Test: qHTS assay to identify small molecule agonists of the estrogen related receptor (ERR) signaling pathway from Tox21 library (AID 1224849); also: nearly all actives have a fitted effect of over 15% in size
# Details: ERR reporter cell line, ONE-Glo luciferase, 18 h; series mostly up to 92.4 µM; activity change, positive = activation: at the top concentration
# Text: National Center for Advancing Translational Sciences [NCATS]
# NIH Chemical Genomics Center [NCGC]
# U.S. Environmental Protection Agency [EPA]
# National Institutes of Environmental Health Sciences [NIEHS]
# National Toxicology Program [NTP]
# Estrogen related receptors (ERRs), the first orphan nuclear receptors discovered, play an important role in the control of cellular energy metabolism. ERRs are required for high-energy production in response to the environmental challenges. ERR-alpha was also identified as an adverse marker for breast cancer progression; ERR-alpha-positive tumors have a poor prognosis. To screen and to identify environmental compounds that perturb the ERR signaling pathways could provide valuable information for potential therapeutic or preventive measures in the treatment of metabolic disease. For identifying ERR agonists, ERR cell line (provided by NTP) has been used to screen Tox21 10K library.
# The ERR cells were dispensed at 2,000 cells/5 ul/well in 1536-well white plates using a Multidrop dispenser. After the assay plates were incubated at a 37 C/5% CO2 incubator for 6 hours, 23 nL of compounds dissolved in DMSO, positive and negative controls or DMSO only was transferred to the assay plate by a pin tool. The plates were incubated at 37 C for 18 hours. 4 ul/well of One-Glo reagent was added into the assay plates using a Flying Reagent Dispenser. After 30-minute incubation at room temperature, the luminescence intensity in the plates was measured using a ViewLux plate reader.
# % is scaled to controls: 0 for no effect and ±100 for the full control effect.
Compound,outcome,"activity change, positive = activation [%]"
CC(C)(C#N)c1cc(Cn2cncn2)cc(C(C)(C)C#N)c1,inactive,–
CN(C)CCOC(=O)COc1ccc(Cl)cc1,inactive,–
CC(C)CC(=O)CC(C)CC(C)C (stereo not given),inactive,–
O=C(O)CCCCCCCCC(=O)O,inactive,–
OCc1ccccc1,inactive,–
Cc1ccc([N+](=O)[O-])cc1S(=O)(=O)O,inactive,–
O=C(O)c1cc2ccccc2cc1O,inactive,–
Cc1ccc(S(=O)(=O)N=C=O)cc1,inactive,–
CCNc1cccc(C)c1,inactive,–
CC1(C)S[C@@H]2[C@H](NC(=O)COc3ccccc3)C(=O)N2[C@H]1C(=O)O,inactive,–
NCCNCCN,inactive,–
O=C1c2ccccc2CCc2ccccc21,inactive,–
O=C1C(c2[nH]c3ccccc3c2O)=Nc2ccccc21,–,1.92
Cc1ccc2ncccc2c1,inactive,–
CC(=O)CCC=C(C)C,inactive,–
O=C1CCCC1,inactive,–
CC(C)c1cccc(C(C)C)c1,inactive,–
O=S(=O)(O)c1ccccc1,inactive,–
CC(=O)OC1CC(C)OC(C)O1 (stereo not given),inactive,–
C=CC(=O)OCCC(=O)O,–,9.01

Compound,outcome,"activity change, positive = activation [%]"
COc1ccc(OC)cc1,inactive,–
Cc1ccc(C(C)C)c(O)c1,inactive,–
CCO[Si](CCCN)(OCC)OCC,inactive,–
C=C(C)CNCC,inactive,–
CCOCC(=O)O,inactive,–
CC(=O)OCc1ccco1,inactive,–
CC(=O)CC(C)(C)O,inactive,–
O=C(O)c1ccc(C(=O)O)c(C(=O)O)c1,inactive,–
CCc1ccccc1CC,inactive,–
O=C(O)Cn1c(=O)n(Cc2ccc(Br)cc2F)c(=O)c2ccc(Cl)cc21,inactive,–
CN(C)c1ccc(Cc2ccc(N(C)C)cc2)cc1,inactive,–
NCCCCCCN,inactive,–
CC(C)(Oc1ccc(CCNC(=O)c2ccc(Cl)cc2)cc1)C(=O)O,inactive,–
COC(=O)c1cccnc1,inactive,–
N#Cc1ccccc1,inactive,–
CCCOC(=O)c1ccccc1,inactive,–
CCCCCC(=O)O,inactive,–
CC1(C)NC(=O)NC1=O,inactive,–
O=S(=O)(O)c1ccc(N=Nc2c(O)ccc3cc(S(=O)(=O)O)ccc23)cc1,inactive,–
CC(CCl)OP(=O)(OC(C)CCl)OC(C)CCl (stereo not given),–,-7.27
